Holding throughout (experiment): DAPPL (digital affinity profiling via proximity ligation, sequencing); 10 mM Tris-HCl pH 7.5, 50 mM NaCl, 1 mM DTT, 4% glycerol, room temperature, 30 min; GST-TFs on glutathione beads, 16-mer random dsDNA library, 0.1% formaldehyde crosslink after washing; high values mean tight binding
Experiment [1] concerns the target T1, FLI1 (Homo sapiens, UniProt Q01543 1-452).
T1 sequence: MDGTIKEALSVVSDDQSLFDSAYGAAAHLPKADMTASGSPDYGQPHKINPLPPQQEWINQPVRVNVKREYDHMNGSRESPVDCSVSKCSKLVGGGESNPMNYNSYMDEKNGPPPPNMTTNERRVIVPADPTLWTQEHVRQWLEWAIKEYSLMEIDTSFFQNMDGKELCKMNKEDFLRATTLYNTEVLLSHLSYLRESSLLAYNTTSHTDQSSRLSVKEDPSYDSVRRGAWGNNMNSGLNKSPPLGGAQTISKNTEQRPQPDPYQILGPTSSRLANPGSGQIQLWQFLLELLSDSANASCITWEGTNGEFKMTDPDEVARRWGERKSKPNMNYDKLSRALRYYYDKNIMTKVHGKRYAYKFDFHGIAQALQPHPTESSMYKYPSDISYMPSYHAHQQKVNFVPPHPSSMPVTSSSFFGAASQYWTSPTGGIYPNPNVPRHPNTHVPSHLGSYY
The following applies: protein: recombinant; tags: N-terminal GST; dsDNA, one strand shown. In outline: (§1)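 Each value of binding signal is a hexamer's read frequency for a factor divided by the same hexamer's frequency in the tag-only sample. Barcoded, bead-captured GST fusions of human transcription factors made in yeast were pooled with that sample and incubated with 200 nmole of a random double-stranded 16-mer DNA library in Tris/NaCl/DTT/glycerol buffer at room temperature for 30 min. Washing, 0.1% formaldehyde crosslinking, proximity ligation, PCR and Illumina NextSeq500 sequencing followed.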

Experiment [2] deals with T2, ELK1 (Homo sapiens, UniProt P19419 1-428).
T2 sequence: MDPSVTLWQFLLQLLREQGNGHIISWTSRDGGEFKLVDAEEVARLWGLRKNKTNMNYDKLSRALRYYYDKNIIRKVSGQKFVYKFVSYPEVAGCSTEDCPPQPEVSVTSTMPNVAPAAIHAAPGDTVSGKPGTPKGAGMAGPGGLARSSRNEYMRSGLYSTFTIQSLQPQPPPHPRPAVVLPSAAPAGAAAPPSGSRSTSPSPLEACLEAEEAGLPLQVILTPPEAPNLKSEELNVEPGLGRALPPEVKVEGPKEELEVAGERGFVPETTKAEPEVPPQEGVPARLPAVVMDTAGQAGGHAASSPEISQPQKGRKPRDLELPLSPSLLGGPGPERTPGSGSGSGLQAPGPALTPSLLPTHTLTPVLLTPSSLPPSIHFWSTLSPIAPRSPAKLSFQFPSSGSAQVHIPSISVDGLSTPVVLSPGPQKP
The following applies: protein: recombinant; tags: N-terminal GST; dsDNA, one strand shown. In outline:
as §1

Experiment [3] concerns the target T3, GABPA (Homo sapiens, UniProt Q06546 1-454).
T3 sequence: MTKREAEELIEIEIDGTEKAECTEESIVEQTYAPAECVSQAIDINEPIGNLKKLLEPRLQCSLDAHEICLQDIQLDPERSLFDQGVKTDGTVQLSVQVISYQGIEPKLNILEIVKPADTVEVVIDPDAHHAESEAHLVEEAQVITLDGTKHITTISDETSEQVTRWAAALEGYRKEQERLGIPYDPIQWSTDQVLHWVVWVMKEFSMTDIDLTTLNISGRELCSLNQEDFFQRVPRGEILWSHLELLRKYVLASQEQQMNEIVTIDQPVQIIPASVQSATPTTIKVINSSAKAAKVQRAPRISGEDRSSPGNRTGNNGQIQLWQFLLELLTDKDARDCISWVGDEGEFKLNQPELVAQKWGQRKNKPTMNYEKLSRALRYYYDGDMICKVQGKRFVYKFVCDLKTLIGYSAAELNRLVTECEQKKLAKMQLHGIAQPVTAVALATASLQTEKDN
The following applies: protein: recombinant; tags: N-terminal GST; dsDNA, one strand shown. In outline: as §1

The target of experiment [4] is T4, ERG (Homo sapiens, UniProt P11308 1-479).
T4 sequence: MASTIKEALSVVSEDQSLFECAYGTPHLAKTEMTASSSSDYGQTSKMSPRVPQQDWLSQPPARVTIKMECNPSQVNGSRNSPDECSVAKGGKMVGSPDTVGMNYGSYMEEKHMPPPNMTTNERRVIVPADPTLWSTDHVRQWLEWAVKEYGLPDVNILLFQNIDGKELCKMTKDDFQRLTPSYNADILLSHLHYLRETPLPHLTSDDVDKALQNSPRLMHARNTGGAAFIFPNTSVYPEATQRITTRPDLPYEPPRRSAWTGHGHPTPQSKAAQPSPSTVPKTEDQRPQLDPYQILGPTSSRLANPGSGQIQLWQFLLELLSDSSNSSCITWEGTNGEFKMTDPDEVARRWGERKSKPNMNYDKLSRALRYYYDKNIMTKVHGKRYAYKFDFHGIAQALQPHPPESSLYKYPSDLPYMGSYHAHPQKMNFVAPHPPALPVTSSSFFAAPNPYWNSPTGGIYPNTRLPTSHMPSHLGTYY
The following applies: protein: recombinant; tags: N-terminal GST; dsDNA, one strand shown. The method, boiled down: as §1

Experiment [5] addresses ELF1 (Homo sapiens, UniProt P32519 1-619). The following applies: protein: recombinant; tags: N-terminal GST; dsDNA, one strand shown. In outline:
as §1

Experiment [6] concerns the target T5, EHF (Homo sapiens, UniProt Q9NZC4 1-300).
T5 sequence: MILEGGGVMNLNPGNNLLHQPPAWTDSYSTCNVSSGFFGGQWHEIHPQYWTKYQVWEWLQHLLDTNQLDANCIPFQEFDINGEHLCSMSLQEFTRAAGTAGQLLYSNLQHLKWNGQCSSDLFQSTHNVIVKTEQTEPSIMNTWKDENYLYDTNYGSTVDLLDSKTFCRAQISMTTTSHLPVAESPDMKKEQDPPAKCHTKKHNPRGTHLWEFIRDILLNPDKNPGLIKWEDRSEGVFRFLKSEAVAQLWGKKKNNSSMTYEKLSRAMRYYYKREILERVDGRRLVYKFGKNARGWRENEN
The following applies: protein: recombinant; tags: N-terminal GST; dsDNA, one strand shown. The method, boiled down:
as §1

Experiment [7] addresses SPI1 (Homo sapiens, UniProt P17947 1-270). The following applies: protein: recombinant; tags: N-terminal GST; dsDNA, one strand shown. In outline:
as §1

Experiment [8] addresses SPIB (Homo sapiens, UniProt Q01892 1-262). The following applies: protein: recombinant; tags: N-terminal GST; dsDNA, one strand shown. The method, boiled down:
as §1

Experiment [9] addresses T6, ELK3 (Homo sapiens, UniProt P41970 1-407).
T6 sequence: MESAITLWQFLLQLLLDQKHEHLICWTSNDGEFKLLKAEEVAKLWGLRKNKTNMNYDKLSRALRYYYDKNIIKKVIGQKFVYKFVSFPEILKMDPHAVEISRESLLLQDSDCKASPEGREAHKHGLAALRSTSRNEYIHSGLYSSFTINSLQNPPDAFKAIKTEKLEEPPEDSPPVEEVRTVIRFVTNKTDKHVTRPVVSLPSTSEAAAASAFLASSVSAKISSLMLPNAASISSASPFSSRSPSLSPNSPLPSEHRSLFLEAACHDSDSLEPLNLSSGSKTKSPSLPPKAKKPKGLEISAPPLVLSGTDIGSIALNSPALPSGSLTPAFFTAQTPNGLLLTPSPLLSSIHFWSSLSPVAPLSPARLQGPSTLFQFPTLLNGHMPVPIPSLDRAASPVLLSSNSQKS
The following applies: protein: recombinant; tags: N-terminal GST; dsDNA, one strand shown. The method, boiled down: as §1

The target in experiment [10] is T7, FEV (Homo sapiens, UniProt Q99581 1-238).
T7 sequence: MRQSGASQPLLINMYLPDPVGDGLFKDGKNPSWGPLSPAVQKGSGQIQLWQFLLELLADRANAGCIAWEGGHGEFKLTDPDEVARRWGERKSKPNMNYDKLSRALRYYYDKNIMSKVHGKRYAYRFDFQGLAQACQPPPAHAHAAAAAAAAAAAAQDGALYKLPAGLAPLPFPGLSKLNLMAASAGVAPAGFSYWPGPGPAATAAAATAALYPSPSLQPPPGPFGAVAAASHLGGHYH
The following applies: protein: recombinant; tags: N-terminal GST; dsDNA, one strand shown. The method, boiled down:
as §1

Experiment [11] deals with ETV5 (Homo sapiens, UniProt P41161 1-510). The following applies: protein: recombinant; tags: N-terminal GST; dsDNA, one strand shown. The method, boiled down:
as §1

Experiment [12] addresses HSF1 (Homo sapiens, UniProt Q00613 1-529). The following applies: protein: recombinant; tags: N-terminal GST; chain copies: 3; dsDNA, one strand shown. In outline:
as §1

Experiment [13] concerns the target T8, SPIC (Homo sapiens, UniProt Q8N5J4 1-248).
T8 sequence: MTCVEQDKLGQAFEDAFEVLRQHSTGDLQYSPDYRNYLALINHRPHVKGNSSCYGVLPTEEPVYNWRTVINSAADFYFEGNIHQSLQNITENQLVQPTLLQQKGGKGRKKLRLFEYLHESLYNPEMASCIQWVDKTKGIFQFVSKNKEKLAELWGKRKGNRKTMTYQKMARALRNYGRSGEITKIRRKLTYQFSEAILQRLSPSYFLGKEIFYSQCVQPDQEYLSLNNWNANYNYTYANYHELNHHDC
The following applies: protein: recombinant; tags: N-terminal GST; dsDNA, one strand shown. In outline: as §1

Experiment [14] has as its target ELF4 (Homo sapiens, UniProt Q99607 1-663). The following applies: protein: recombinant; tags: N-terminal GST; dsDNA, one strand shown. In outline:
as §1

Experiment [15] addresses T9, ELK4 (Homo sapiens, UniProt P28324-2 1-405).
T9 sequence: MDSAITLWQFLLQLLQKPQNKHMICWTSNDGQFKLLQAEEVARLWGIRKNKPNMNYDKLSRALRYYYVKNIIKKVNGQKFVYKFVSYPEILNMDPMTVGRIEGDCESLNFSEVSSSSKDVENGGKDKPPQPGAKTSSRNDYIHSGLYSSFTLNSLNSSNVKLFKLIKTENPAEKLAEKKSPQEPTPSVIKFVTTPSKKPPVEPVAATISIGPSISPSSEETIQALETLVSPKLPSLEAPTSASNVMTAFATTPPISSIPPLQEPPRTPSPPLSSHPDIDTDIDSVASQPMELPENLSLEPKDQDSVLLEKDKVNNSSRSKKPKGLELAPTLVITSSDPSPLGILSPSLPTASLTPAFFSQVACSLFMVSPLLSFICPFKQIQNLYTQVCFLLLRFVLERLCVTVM
The following applies: protein: recombinant; tags: N-terminal GST; dsDNA, one strand shown. In outline:
as §1

For experiment [16], the target named is T10, ETV2 (Homo sapiens, UniProt O00321 1-342).
T10 sequence: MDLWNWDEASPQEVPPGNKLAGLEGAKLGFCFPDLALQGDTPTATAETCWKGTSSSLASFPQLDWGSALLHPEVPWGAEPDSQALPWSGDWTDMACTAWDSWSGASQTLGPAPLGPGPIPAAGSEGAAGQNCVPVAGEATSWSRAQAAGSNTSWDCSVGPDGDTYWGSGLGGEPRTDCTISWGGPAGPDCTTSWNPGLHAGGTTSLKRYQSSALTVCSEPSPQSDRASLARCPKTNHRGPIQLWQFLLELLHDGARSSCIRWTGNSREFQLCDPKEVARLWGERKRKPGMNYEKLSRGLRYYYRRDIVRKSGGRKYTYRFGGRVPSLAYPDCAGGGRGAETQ
The following applies: protein: recombinant; tags: N-terminal GST; dsDNA, one strand shown. The method, boiled down:
as §1

For experiment [17], the target named is T11, ELF3 (Homo sapiens, UniProt P78545 1-371).
T11 sequence: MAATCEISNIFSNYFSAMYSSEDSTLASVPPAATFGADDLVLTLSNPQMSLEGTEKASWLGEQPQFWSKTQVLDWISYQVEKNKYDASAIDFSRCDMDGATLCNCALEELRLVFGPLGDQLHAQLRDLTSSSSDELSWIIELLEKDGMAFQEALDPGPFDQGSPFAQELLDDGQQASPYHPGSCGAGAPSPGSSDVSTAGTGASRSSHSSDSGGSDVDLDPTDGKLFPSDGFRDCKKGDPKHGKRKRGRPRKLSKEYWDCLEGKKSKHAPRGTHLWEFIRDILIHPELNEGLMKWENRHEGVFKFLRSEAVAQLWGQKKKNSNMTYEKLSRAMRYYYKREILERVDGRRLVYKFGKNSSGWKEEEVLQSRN
The following applies: protein: recombinant; tags: N-terminal GST; dsDNA, one strand shown. The method, boiled down:
as §1

Experiment [18] addresses CRX (Homo sapiens, UniProt O43186 1-299). The following applies: protein: recombinant; tags: N-terminal GST; dsDNA, one strand shown. The method, boiled down:
as §1

For experiment [19], the target named is ETV1 (Homo sapiens, UniProt P50549 1-477). The following applies: protein: recombinant; tags: N-terminal GST; dsDNA, one strand shown. The method, boiled down: as §1
Chain of ETV1 (P50549 whole entry): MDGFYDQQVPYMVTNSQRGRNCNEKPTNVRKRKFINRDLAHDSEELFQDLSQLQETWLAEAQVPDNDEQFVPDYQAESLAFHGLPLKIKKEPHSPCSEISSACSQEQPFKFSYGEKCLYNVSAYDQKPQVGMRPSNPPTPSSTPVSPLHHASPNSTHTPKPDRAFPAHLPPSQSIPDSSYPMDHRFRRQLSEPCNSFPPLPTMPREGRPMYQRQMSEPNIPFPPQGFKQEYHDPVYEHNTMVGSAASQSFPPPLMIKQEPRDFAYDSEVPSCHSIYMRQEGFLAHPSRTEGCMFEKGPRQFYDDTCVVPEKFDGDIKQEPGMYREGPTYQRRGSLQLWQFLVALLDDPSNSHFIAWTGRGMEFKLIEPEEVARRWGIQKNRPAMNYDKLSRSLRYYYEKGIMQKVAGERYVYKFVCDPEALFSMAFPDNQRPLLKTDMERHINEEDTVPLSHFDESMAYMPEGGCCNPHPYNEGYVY

Chain of ELF4 (Q99607 whole entry): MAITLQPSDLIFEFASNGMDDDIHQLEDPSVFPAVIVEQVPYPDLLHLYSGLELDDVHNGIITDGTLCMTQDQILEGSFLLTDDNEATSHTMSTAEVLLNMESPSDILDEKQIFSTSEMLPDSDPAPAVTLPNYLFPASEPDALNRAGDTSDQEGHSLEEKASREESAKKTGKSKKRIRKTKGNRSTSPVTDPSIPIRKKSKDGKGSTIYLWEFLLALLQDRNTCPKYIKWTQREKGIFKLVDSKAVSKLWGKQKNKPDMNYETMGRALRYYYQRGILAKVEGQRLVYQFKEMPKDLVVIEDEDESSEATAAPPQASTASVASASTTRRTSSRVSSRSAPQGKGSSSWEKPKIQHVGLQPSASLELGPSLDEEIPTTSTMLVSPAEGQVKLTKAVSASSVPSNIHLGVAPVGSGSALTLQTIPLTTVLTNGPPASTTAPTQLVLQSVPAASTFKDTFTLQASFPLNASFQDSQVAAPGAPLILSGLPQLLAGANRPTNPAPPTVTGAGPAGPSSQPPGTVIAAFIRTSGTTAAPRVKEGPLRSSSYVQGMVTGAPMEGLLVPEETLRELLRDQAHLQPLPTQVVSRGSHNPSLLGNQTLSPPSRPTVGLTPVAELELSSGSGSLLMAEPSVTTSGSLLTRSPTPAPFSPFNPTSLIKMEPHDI
Chain of HSF1 (Q00613 whole entry): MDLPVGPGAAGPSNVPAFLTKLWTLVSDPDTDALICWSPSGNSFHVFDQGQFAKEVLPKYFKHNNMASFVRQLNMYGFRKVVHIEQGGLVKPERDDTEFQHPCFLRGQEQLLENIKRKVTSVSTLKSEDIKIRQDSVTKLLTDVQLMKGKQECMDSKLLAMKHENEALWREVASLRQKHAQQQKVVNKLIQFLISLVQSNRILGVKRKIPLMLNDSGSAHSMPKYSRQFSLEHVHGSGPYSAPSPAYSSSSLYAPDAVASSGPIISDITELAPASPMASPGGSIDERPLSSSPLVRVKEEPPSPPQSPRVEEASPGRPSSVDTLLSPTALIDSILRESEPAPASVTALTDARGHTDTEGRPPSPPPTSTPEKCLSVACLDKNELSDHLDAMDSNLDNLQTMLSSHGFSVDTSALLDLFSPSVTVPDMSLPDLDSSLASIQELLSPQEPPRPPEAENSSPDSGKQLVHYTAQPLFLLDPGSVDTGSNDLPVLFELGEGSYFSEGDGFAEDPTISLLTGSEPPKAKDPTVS
Chain of SPIB (Q01892 whole entry): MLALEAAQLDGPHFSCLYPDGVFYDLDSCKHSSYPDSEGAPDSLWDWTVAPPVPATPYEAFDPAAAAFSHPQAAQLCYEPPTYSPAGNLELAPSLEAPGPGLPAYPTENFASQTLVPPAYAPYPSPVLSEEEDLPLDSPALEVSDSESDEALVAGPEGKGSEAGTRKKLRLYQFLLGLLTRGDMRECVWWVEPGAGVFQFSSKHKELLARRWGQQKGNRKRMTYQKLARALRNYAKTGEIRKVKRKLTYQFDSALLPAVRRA
Chain of ETV5 (P41161 whole entry): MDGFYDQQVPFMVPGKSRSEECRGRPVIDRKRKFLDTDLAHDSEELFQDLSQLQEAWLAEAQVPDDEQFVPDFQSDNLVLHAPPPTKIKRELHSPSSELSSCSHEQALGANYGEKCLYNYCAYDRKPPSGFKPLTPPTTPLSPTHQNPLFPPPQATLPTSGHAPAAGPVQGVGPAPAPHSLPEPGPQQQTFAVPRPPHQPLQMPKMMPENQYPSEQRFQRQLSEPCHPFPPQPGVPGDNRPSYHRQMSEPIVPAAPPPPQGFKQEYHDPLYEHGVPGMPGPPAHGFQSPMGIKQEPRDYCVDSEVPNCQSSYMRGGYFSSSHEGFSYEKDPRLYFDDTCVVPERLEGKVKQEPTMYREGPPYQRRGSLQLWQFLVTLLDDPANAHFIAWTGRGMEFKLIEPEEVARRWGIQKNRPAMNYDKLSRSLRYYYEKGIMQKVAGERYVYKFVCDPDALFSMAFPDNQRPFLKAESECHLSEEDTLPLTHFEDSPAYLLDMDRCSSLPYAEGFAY
Chain of CRX (O43186 whole entry): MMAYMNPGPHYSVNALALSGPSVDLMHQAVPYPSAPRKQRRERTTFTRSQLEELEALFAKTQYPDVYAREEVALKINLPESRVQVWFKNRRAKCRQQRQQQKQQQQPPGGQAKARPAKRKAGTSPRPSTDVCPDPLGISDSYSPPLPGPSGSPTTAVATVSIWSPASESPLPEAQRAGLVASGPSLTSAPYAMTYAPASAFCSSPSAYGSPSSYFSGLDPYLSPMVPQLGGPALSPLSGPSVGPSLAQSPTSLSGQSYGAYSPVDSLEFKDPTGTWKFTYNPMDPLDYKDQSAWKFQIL
Chain of ELF1 (P32519 whole entry): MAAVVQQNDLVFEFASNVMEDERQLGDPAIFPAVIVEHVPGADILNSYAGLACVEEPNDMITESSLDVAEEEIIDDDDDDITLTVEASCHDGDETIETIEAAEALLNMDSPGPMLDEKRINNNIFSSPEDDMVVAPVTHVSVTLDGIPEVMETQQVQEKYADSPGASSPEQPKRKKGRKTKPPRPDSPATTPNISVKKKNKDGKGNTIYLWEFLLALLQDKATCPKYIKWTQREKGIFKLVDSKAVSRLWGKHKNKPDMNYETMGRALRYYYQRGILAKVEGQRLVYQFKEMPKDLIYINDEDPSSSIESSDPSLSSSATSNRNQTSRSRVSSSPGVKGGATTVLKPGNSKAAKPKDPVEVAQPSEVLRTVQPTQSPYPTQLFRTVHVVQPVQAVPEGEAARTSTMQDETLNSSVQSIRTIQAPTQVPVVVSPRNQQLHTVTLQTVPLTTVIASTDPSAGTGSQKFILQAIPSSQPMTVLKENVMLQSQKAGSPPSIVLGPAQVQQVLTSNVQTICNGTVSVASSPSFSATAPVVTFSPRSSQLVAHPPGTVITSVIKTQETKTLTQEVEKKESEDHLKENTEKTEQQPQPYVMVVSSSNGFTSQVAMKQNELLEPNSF

Consider GACTTT, for which the binding signal in experiment [1] was 1.04 fold enrichment (6-mer frequency, TF over GST control); in experiment [2], 1.18 fold enrichment (6-mer frequency, TF over GST control); in experiment [3] it was 1.17 fold enrichment (6-mer frequency, TF over GST control); in experiment [4], 1.16 fold enrichment (6-mer frequency, TF over GST control); in experiment [5], 1.12 fold enrichment (6-mer frequency, TF over GST control); in [6] it was 1.07 fold enrichment (6-mer frequency, TF over GST control). The binding signal in experiment [7] was 1.23 fold enrichment (6-mer frequency, TF over GST control); in experiment [8] it was 1.12 fold enrichment (6-mer frequency, TF over GST control); in [9], 1.12 fold enrichment (6-mer frequency, TF over GST control); in experiment [10] it was 1.14 fold enrichment (6-mer frequency, TF over GST control); in experiment [11], 1.22 fold enrichment (6-mer frequency, TF over GST control); in [12], 1.4 fold enrichment (6-mer frequency, TF over GST control). Also, the binding signal in experiment [13] is 1.21 fold enrichment (6-mer frequency, TF over GST control); in experiment [14] it was 1.22 fold enrichment (6-mer frequency, TF over GST control); in experiment [15], 1.17 fold enrichment (6-mer frequency, TF over GST control); in experiment [16], 1.1 fold enrichment (6-mer frequency, TF over GST control); in [17] it was 1.1 fold enrichment (6-mer frequency, TF over GST control); in experiment [18], 1.37 fold enrichment (6-mer frequency, TF over GST control). Also, the binding signal in experiment [19] is 1.24 fold enrichment (6-mer frequency, TF over GST control).

The values are drawn from article PMC7862700, “An all-to-all approach to the identification of sequence-specific readers for epigenetic DNA modifications on cytosine”.
